High-throughput results deposited in PubChem by National Center for Advancing Translational Sciences (NCATS).
A selection: hits, their analogues and other compounds. The true share with any hit is near 14%.
Pf growth 48h = Primary qHTS for delayed death inhibitors of the malarial parasite plastid, 48 hour incubation | Potency, µM (top dose mostly 28.7 µM), actives largely listed as inhibitors | P. falciparum luciferase growth in erythrocytes, 48 h | 310,000 tested, 5.9% active
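Growth was read as firefly luciferase luminescence after a 48 h, 37 C, 5% CO2 exposure of compounds to reporter-bearing P. falciparum cultures (0.1% parasitemia, 2% hematocrit final) in Albumax-supplemented RPMI 1640.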
Pf growth 96h = Primary qHTS for delayed death inhibitors of the malarial parasite plastid, 96 hour incubation | P. falciparum luciferase reporter growth, 96 h | 320,000 tested, 6.9% active | AID 504834, 2011 | Potency, µM (doses to about 28.7 µM), hits mostly inhibitors
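Compounds incubated with erythrocytes infected by luciferase-expressing P. falciparum (2% hematocrit, 0.05% parasitemia final) for 96 hours, 37 C in 5% CO2. Growth inhibition scored as decreased luciferase luminescence.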
Sm TGR inh = qHTS Assay for the Inhibitors of Schistosoma Mansoni Peroxiredoxins; AID 485364, 2010; purified TGR, DTNB reduction, TNB absorbance 405 nm; Schistosoma mansoni thioredoxin glutathione reductase (TGR), Q962Y6; 360,000 tested, 3% active; Potency, µM (highest dose often 114 µM), usual class: inhibitors; further: nearly all actives have a fitted effect of over 60% in size
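TGR 20 nM + NADPH 100 uM (dispensed conc.), cpd preinc 15 min RT; start with NADPH (500 uM addition) then DTNB (15 mM addition). Kinetic TNB absorbance, 405 nm filter. Four-parameter Hill fit across titration.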
Giardia FBPA inh = qHTS Assay for Inhibitors of Fructose-1,6-bisphosphate Aldolase from Giardia Lamblia. A8B2U2. purified Giardia FBPA. Potency, µM (top dose mostly 59.6 µM), usual class: inhibitors. 290,000 tested, 0.71% active; further: nearly all actives have a fitted effect of over 55% in size
Target sequence (A8B2U2 whole entry, looked up): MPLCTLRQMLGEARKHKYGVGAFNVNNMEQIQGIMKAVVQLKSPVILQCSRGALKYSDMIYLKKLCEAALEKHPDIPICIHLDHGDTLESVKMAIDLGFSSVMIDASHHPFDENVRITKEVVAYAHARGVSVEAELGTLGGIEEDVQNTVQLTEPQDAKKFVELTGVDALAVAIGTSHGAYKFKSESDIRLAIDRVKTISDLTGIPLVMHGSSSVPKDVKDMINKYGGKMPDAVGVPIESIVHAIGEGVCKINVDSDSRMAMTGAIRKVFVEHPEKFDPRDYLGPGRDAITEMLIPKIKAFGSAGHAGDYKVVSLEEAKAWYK
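40 nM FBPA preincubated 10 min at RT with compound (up to 57.5 uM final), then substrate plus GAPDH/TPI/NAD/arsenate coupling and diaphorase/resazurin added. Fluorescence read after 20 min at RT, 525/598 nm.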
HCMV antiviral = qHTS Assay for inhibitors of the human cytomegalovirus (HCMV). AID 1259415, 2018. HFF cells, HCMV-luciferase reporter, 72 h; hits give low values. activity change, negative = inhibition, % at 57.5 µM. 410,000 tested, 4.5% active; in the data active means activity change below about -60%; inconclusive means no clear call, values can overlap the other calls; inactive means above about -39%
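Human foreskin fibroblasts infected with luciferase-reporter HCMV at MOI 1 PFU/cell, compounds at two doses. Luciferase measured 72 h post infection; normalized to buffer-only basal and Salinomycin (10uM) controls.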
Of the large screens only hits and unclear results are named; the others gave an inactive call; ! = a repeat was not active. Unless noted, the call rests on the fitted dose curve; in most records, active means well fitted curve in the direction sought with a large enough effect; inconclusive means small, poorly fitted or top-dose-only effect, or another doubt; inactive means no such curve, though single readings can be large; an effect the other way counts as inactive or inconclusive.

C[C@@H]1CN([C@@H](C)CO)C(=O)CCCn2nncc2CO[C@H]1CN(C)C(=O)Nc1cccc(Oc2ccccn2)c1	none (no result: Pf growth 48h, Pf growth 96h, Sm TGR inh, Giardia FBPA inh)
Cc1ccc([C@H]2N[C@]3(CCCN(Cc4ccccc4)C3=O)[C@H]3C(=O)N(C)C(=O)[C@@H]23)cc1	none (no result: Pf growth 48h, Pf growth 96h, Sm TGR inh, Giardia FBPA inh)
Cn1c(=O)c2cc(C(=O)NCCCN3CCN(c4ccccc4F)CC3)sc2c2ccccc21	none (no result: Pf growth 48h, Pf growth 96h, Giardia FBPA inh)
Cc1cc2cc(CNC(=O)c3cc4ccccc4o3)ccc2n1C	Pf growth 48h 11.7µM, Pf growth 96h 14.7µM, Sm TGR inh inconclusive (no result: HCMV antiviral)
Cc1ccc2[nH]c(C(=O)Nc3ccc(F)cc3)cc2c1	Pf growth 96h 8.3µM
N=c1sccn1Cc1ccc(Cl)cc1Cl	none
Cc1cc(C(=O)Nc2cccc(S(=O)(=O)N3CCCC3)c2)c2ccccc2n1	Pf growth 48h inconclusive, Pf growth 96h inconclusive (no result: Giardia FBPA inh)
CCOc1ccc(CCNC(=O)c2ccc3nc(CC)c(CC)nc3c2)cc1	Pf growth 96h 13.1µM
O=C(CC1SC(=O)N(c2ccccc2)C1=O)Nc1ccc(Cl)cc1 (stereo not drawn)	Sm TGR inh 4µM
N=c1c(C(=O)NCc2ccc(F)cc2)cc2c(=O)n3ccccc3nc2n1CC1CCCO1 (stereo not drawn)	Pf growth 48h 12µM
O=S(=O)(c1ccc(Br)s1)N1CCN(c2ccnc3cc(Cl)ccc23)CC1	Pf growth 48h inconclusive, Pf growth 96h inconclusive, HCMV antiviral -72
COc1ccc(-c2csc(N3N=C(C)C(C)C3=O)n2)cc1 (stereo not drawn)	Pf growth 96h 12µM
CC(C)c1ccc(N2C(=NC(=O)C3CC3)SC3CS(=O)(=O)CC32)cc1 (stereo not drawn)	none
Cc1ccc2nc(NC(=O)C3CCN(S(=O)(=O)c4cccc5nsnc45)CC3)sc2c1	Pf growth 48h inconclusive, HCMV antiviral -85.0
COc1ccc(/C=C/c2c(-c3ccc(OC)cc3)sc3ccc(N4CCOCC4)cc23)cc1	Pf growth 48h inconclusive, Pf growth 96h inconclusive (no result: HCMV antiviral)
N#Cc1ccc(/C=N/NC(=S)Nc2ccc(S(=O)(=O)N3CCOCC3)cc2)cc1	Pf growth 48h inconclusive, Pf growth 96h inconclusive
COc1ccc(CN2C(=O)c3ccc(C(=O)O)cc3C2=O)cc1	Pf growth 96h 9.3µM (no result: Pf growth 48h)
CN1c2ccccc2[C@]23CCN(S(=O)(=O)C(F)(F)F)C2=Cc2ccccc2[C@H]13	none (no result: Pf growth 48h, Pf growth 96h, Sm TGR inh, Giardia FBPA inh)
CC(C)c1nnc(NC(=O)CCC(=O)N2CCN(Cc3ccccc3)CC2)s1	none
CC(Sc1nnc(C2CC2)n1C)C(=O)Nc1ccc(N2CCOCC2)cc1 (stereo not drawn)	none (no result: Giardia FBPA inh)
CCCCN(CCCC)CCCNC(=O)Cn1cc2c(n1)-c1c(oc(C(=O)N3CCCC3)c1C)CC2	Pf growth 48h 12µM, Pf growth 96h inconclusive, HCMV antiviral inconclusive
CCOc1ccc(CNC(=O)Cn2cc3c(n2)-c2c(oc(C(=O)N4CCOCC4)c2C)CC3)cc1	HCMV antiviral -63 (no result: Pf growth 48h, Pf growth 96h, Giardia FBPA inh)
CC(C)NC(=O)c1csc(C(O)c2cccc(N(C)C)c2)n1 (stereo not drawn)	HCMV antiviral -75 (no result: Pf growth 48h, Pf growth 96h, Sm TGR inh, Giardia FBPA inh)
Cc1ccc(NS(=O)(=O)c2ccc3c(c2)NC(=O)CO3)cc1Cl	none
CC1CN(c2nc3c(c(=O)n(Cc4ccc(Cl)cc4)c(=O)n3C)n2C)CC(C)O1 (stereo not drawn)	Pf growth 48h 5.86µM, Pf growth 96h 2.33µM, HCMV antiviral inconclusive
Cc1cccc(NC(=O)c2ccc(CN3CC(=O)N4CCCCC4C3=O)cc2)c1C (stereo not drawn)	none (no result: Pf growth 48h, Pf growth 96h, Giardia FBPA inh)
O=S(=O)(CC(CN1CCCCC1)N1CCCCC1)c1ccccc1 (stereo not drawn)	Pf growth 96h inconclusive, HCMV antiviral -99
Cc1ccc(S(=O)(=O)N2C[C@H]3C(=O)C[C@@H](c4ccccc4)N(S(C)(=O)=O)[C@H]3C[C@H]2c2ccccc2)cc1	HCMV antiviral -95 (no result: Pf growth 48h, Pf growth 96h, Sm TGR inh, Giardia FBPA inh)
Cc1ccc(-c2oc3ccccc3c(=O)c2O)cc1	Pf growth 48h 3.7µM, HCMV antiviral inconclusive
COc1ccc(C)cc1S(=O)(=O)N(CC(=O)Nc1cccc([N+](=O)[O-])c1)c1ccccc1	Pf growth 48h inconclusive, Pf growth 96h 11.7µM, HCMV antiviral inconclusive
C/C(=C\C(=O)c1cccnc1)Nc1ccc(C(=O)O)cc1	none (no result: Pf growth 96h)
CN(C(=O)COC(=O)/C=C/c1ccc(C(F)(F)F)cc1)C1CCS(=O)(=O)C1 (stereo not drawn)	none (no result: Giardia FBPA inh)
COc1ccccc1Nc1nc(-c2ccccc2O)nc2ccccc12	Pf growth 48h inconclusive, Pf growth 96h inconclusive, HCMV antiviral -70
CC(C)(C)C1=CC(O)(c2ccccc2)C=C(C(C)(C)C)C1=O	Pf growth 48h 10.4µM, Pf growth 96h inconclusive, HCMV antiviral -60.4
Cc1cccc(NC(=O)CSc2nc3ccccc3c3nc(CCc4c(C)n[nH]c4C)nn23)c1	Pf growth 48h 7.38µM, HCMV antiviral -81.7! (no result: Giardia FBPA inh)
CCC1CCc2sc(C(=O)NCC(c3ccc(OC)cc3)N3CCCC3)cc2C1 (stereo not drawn)	Pf growth 48h 11.7µM, Pf growth 96h inconclusive (no result: Giardia FBPA inh)
CC(=O)n1c2ccccc2c2ccccc21	none
CCOc1ccc(S(=O)(=O)N2CCC(C(=O)NCC3CCCO3)CC2)cc1Cl (stereo not drawn)	Pf growth 96h inconclusive
COc1ccc([C@@H]2CC(=O)c3c(O)cc(O)cc3O2)cc1O	none
CCOC(=O)c1c(NC(=S)NC(=O)c2ccc(Cn3cc(Cl)cn3)o2)sc2c1CCC(C)C2 (stereo not drawn)	HCMV antiviral -71
CC1=NN(c2nc(-c3ccc(C)cc3)cs2)C(=O)C1N=Nc1cccc(O)c1 (stereo not drawn)	none
CC(NC(=S)NCCc1ccccc1)C(c1cccs1)N1CCN(C)CC1 (stereo not drawn)	Pf growth 48h inconclusive, Pf growth 96h inconclusive
